Rows were chosen to be rich in hits. Some 17% of all compounds tested hit in one or more screens of this group.
TDP1 cell CPT – DT40-hTDP1 cell growth loss with CPT; chicken DT40 Tdp1-/-;hTDP1 cells + 20 nM CPT, ATP luminescence, 48 h; Potency, µM (top dose mostly 46.2 µM), inactives show at the highest dose activity change, negative = growth inhibition, usual class: inhibitors; 12% of 420,000 active; AID 686979; further: on the % scale 0 is the no-effect control and ±100 the full control effect; nearly all actives have a fitted effect of over 55% in size
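Chicken DT40 Tdp1-/- cells complemented with human TDP1, 400 cells/well, exposed to compounds plus 20 nM camptothecin for at least 48 h at 37 C; viability read as ATP content by CellTiter-Glo luminescence.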
HepG2 tox – counter-screen for TGF-b inhibitors: cytotoxicity in HepG2 cells; HepG2 CAGA-GFP viability, ATP luminescence, 18 h; Potency, µM (highest dose often 46.1 µM), without a hit: top-dose activity change, negative = cytotoxicity, actives largely listed as cytotoxic; 0.76% of 410,000 active; AID 588856
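CellTiter-Glo luminescence gave cytotoxicity after 18 hours at 37 degrees C. The cells were HepG2 CAGA-GFP in 1% FBS DMEM, stimulated with 500 pg/mL TGF-beta after compound addition. %Activity was normalised to no-cell wells (complete cell-killing) and DMSO (no toxicity), and curves were fitted and classified.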
TDP1 cell noCPT – qHTS for Inhibitors of human tyrosyl-DNA phosphodiesterase 1 (TDP1): qHTS in cells in absence of CPT | 15% of 420,000 active | Potency, µM (highest dose often 46.2 µM), without a hit: at the top dose activity change, negative = growth inhibition, hits mostly inhibitors | DT40 Tdp1-/- hTDP1 cells, no CPT, ATP luminescence, 48 h; further: on the % scale 0 is the no-effect control and ±100 the full control effect; nearly all actives have a fitted effect of over 55% in size
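Chicken DT40 Tdp1-/- cells stably complemented with human TDP1 were seeded at 400 cells/well with DMSO in place of 20 nM camptothecin. After compound pinning, cells grew at least 48 hr at 37 °C; viability read by CellTiter-Glo luminescence.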
TGFb inhibitor – inhibitors of TGF-b signaling. HepG2 CAGA-GFP TGF-b/SMAD3 reporter, GFP fluorescence, 18 h; TGF-beta stimulated, 500 pg/mL final. 1.2% of 410,000 active. Potency, µM (series often up to 46.1 µM), for inactives: at the highest dose activity, negative = inhibition, usual class: inhibitors; further: on the % scale 0 is the no-effect control and ±100 the full control effect; nearly all actives have a fitted effect of over 65% in size
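Inhibition of TGF-beta-driven CAGA-GFP reporter expression in HEPG2 cells is measured by cellular GFP fluorescence after 18 h stimulation with 500 pg/mL recombinant TGF-beta in 1% FBS medium at 37 degrees C.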
HT1080 IDH1KD tx – kills HT-1080 cells with IDH1 knockdown. HT-1080 IDH1 knockdown viability, ATP luminescence, 48 h. Potency, µM (highest dose often 46.1 µM), without a hit: at the highest dose activity, negative = toxicity, actives largely listed as cytotoxic. 2% of 360,000 active. AID 686971;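 further: 0% = DMSO wells and -100% = cell-free medium wells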
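Assay cells: HT-1080 with IDH1 knockdown, 750 per well, RPMI/5% FBS. Exposure: 48 h at 37 °C following 2 h pre-incubation. Read: CellTiter-Glo luminescence; fitted concentration-response, curve class assigned.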
HT1080-NT tox – kills 2HG-producing HT-1080-NT fibrosarcoma cells; 1.6% of 360,000 active; Potency, µM (doses to about 46.1 µM), inactives show at the top dose activity, negative = less viability, usual class: cytotoxic; HT-1080-NT fibrosarcoma viability, CellTiter-Glo ATP luminescence, 48 h;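 further: NT is the 2HG producing partner of a matched IDH1 knockdown line; 0% = DMSO-treated cells and -100% = media-only wells without cells; nearly all actives have a fitted effect of over 55% in size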
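Viability of the 2HG-overproducing fibrosarcoma line after 48 hours of compound exposure at 37 degrees C was determined by luminescence with CellTiter-Glo, and concentration-effect curves were then fitted and categorized.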
Starred values were filed as active, the others as inactive; u = inconclusive; x = no result shown; [ ] = another dose, or the depositor's remark. The call rests on the fitted dose curve; in most records, active means well fitted curve in the direction sought with a large enough effect; inconclusive means small, poorly fitted or top-dose-only effect, or another doubt; inactive means no such curve, though single readings can be large; an effect the other way counts as inactive or inconclusive. Potency means the concentration at half of the fitted maximal effect.

SMILES | TDP1 cell CPT | HepG2 tox | TDP1 cell noCPT | TGFb inhibitor | HT1080 IDH1KD tx | HT1080-NT tox
CCN(C(=O)CO/N=C/c1ccc(OC)cc1OC)c1c(N)n(Cc2ccccc2)c(=O)[nH]c1=O | -7.0% | -0.6% | 2.0% | -6.0% | 7.7% | 5.7%
CCOC(=O)C1(Cc2cccc(OC)c2)CCN(CC=C(C)C)CC1 | u | -17.9% | 16.4µM* | -2.7% | 7.1% | -2.2%
COCCNc1nc(-c2cc(F)ccc2C)c2sc(-c3ccccc3)cc2n1 | 25.9µM* | -28.9% | 14.6µM* | -1.1% | -17.4% | -16.2%
CCOC(=O)c1cc(-c2ccccc2)n(-c2cccc(C(=O)Nc3ccc(OCC)cc3)c2)c1C | u | -10.4% | u | 0.0% | x | x
c1ccc2c(c1)oc1c(Nc3ccc(CN4CCOCC4)cc3)ncnc12 | u | -38.2% | 14.6µM* | u | u | u
Cc1ccc(S(=O)(=O)C[C@@H]2OC[C@H](C)N2S(=O)(=O)c2ccc(C)cc2)cc1 | u | x | u | x | -19.3% | -9.0%
O=C(N[C@@H]1CCC(=O)N(CC[C@H](Oc2ccccc2)c2ccccc2)CC1)OCc1ccccc1 | 14.6µM* | -18.2% | u | u | -1.8% | -23.3%
Cc1ccc(CNC(=O)c2ccc(C#CC(C)(C)O)s2)cc1 | -2.2% | 2.6% | -1.8% | -1.4% | 12.9% | 6.9%
CC(C)(C)OC(=O)N1CCC(c2c(C(=O)N3CCN(C(=O)c4ccco4)CC3)cnn2-c2cccc(F)c2)CC1 | u | -2.1% | u | 0.0% | x | x
COc1ccc(OC)c(-n2nnnc2SCC(=O)Nc2ccccc2N2CCOCC2)c1 | u | -24.6% | u | -10.2% | 1.1% | 1.0%
O=S(=O)(c1ccccc1)N1N=C(c2ccc(O)cc2)CC1c1ccco1 (stereo not drawn) | 8.2µM* | -13.2% | 7.31µM* | u | -1.4% | 0.1%
CCN(CC)CCN1C2=C(C(=O)CC(C)(C)C2)C(c2cccc(F)c2)C2=C1CC(C)(C)CC2=O | -28.3% | -28.0% | u | 2.1% | -11.7% | -0.8%

Source: PubChem (National Center for Advancing Translational Sciences (NCATS))
